In PubChem BioAssay (NCATS):
Several values for one entry are separate records, joined by “and”; a condition that tells them apart may be missing. Identical values can stand only once. Records with an inconclusive call do not appear. Activity calls are given as the source filed them. Unless noted, calls come from the whole dose curve; as a rule, active = well fitted curve in the direction sought with a large enough effect; inconclusive = small, poorly fitted or top-dose-only effect, or another doubt; inactive = no such curve, though single readings can be large; an effect the other way counts as inactive or inconclusive.

Assays:
[1] = molecular target: Cytochrome P450 2C9 (Homo sapiens) (UniProt P11712); experiment: qHTS Assay for Inhibitors and Substrates of Cytochrome P450 2C9 (AID 883); note: nearly all actives have a fitted effect of over 60% in size; note: potency is the fitted concentration of half-maximal effect
Method in brief: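 Luminescent read-out of deoxyluciferin hydroxylation, normalized to 57uM sulphaphenazole (AC100). Reaction: 10nM enzyme, 100uM Luciferin-H (equal to KM), 25mM KPO4, 10 min compound preincubation, then 60 min with NADPH regeneration, both at 37C.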

[2] = molecular target: Guanine nucleotide-binding protein G(i) subunit alpha-1 (Homo sapiens) (UniProt P63096); experiment: qHTS Assay for Inhibitors of RGS12 GoLoco Motif Activity (Green Fluorophore) (AID 879);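 note: 0% = labeled peptide with Gαi1 and full inhibition = labeled peptide alone without protein; negative values mean loss of peptide binding seen as reduced polarization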
Method in brief: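 A drop in FITC polarization marked displacement of the FITC-tagged RGS12 GoLoco peptide (10 nM) from Gαi1 (50 nM). Compounds were incubated 10 min at room temperature in Tris pH 7.5 buffer containing 150 mM NaCl, 0.1 mM GDP and 0.05% NP40; unlabeled peptide titration served as control.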

[3] = molecular target: Muscarinic acetylcholine receptor M1 (Rattus norvegicus) (UniProt P08482); experiment: qHTS Assay for Antagonists of Acetylcholine Muscarinic M1 Receptor: Measurement of IP-One Response (AID 944); note: nearly all actives have a fitted effect of over 75% in size
Method in brief: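 Antagonist mode with rat M1 receptor transfected into CHO cells. Compound is added first for 10 min, carbachol at its EC80 follows for 30 min, and lysis reagents then allow TR-FRET detection of accumulated IP1.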

[4] = molecular target: Pyruvate kinase PKM (Homo sapiens) (UniProt P14618); experiment: qHTS Assay for Activators of Human Muscle Pyruvate Kinase (AID 954; active = well fitted curve in the direction sought with a large enough effect, not every such curve was filed as active;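 note: 0% = uninhibited enzyme and -100% = no enzyme or full thiadiazolimine inhibition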)
Method in brief: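 ATP production by PKM2 detected via luciferase luminescence after 1 h room-temperature reaction (0.1 nM enzyme, PEP at Km 0.5 mM, ADP 0.1 mM, pH 7.2 imidazole buffer). Inhibition scaled to no-enzyme control; activation referenced to 0.3 nM enzyme wells.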

[5] = molecular target: Alpha-galactosidase (Coffea arabica) (UniProt Q42656); experiment: Counterscreen for Glucocerebrosidase Inhibitors: qHTS Assay for Coffee Bean alpha-Galactosidase at pH 4.5 (AID 957);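 note: series mostly up to about 77 µM; plate controls were enzyme alone for no effect and no enzyme for full effect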
Method in brief: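 Enzyme is added first (2 nM final), then compounds titrated from 0.7 nM to 77 uM, then 80 uM 4-methylumbelliferyl alpha-D-galactopyranoside; after 20 min at room temperature a pH 10 NaOH/glycine stop precedes fluorescence reading at 365/440 nm.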

[6] = molecular target: Alpha-galactosidase A (Homo sapiens) (UniProt P06280); experiment: Counterscreen for Glucocerebrosidase Inhibitors: qHTS Assay for Human alpha-Galactosidase at pH 4.5 (AID 992); note: 0% is about no effect
Method in brief: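 Fluorogenic 1536-well qHTS at pH 4.5 (citrate, Tween-20): 2 nM enzyme, 80 uM 4-MU-alpha-galactoside, 20 min room temperature, NaOH/glycine stop. Titration 0.7 nM to 77 uM, data normalized to no-enzyme and full-activity controls, Hill-fitted AC50.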

[7] = molecular target: alpha-glucosidase (Oryza sativa, rice) (UniProt Q653V4); experiment: Counterscreen for Glucocerebrosidase Inhibitors: qHTS Assay for Rice alpha-Glucosidase at pH 5.0 (AID 997);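 note: 0% = full activity with enzyme and -100% = basal without enzyme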
Method in brief: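 Endpoint fluorogenic assay at pH 5.0: compounds (0.7 nM to 77 uM) titrated against 4 nM rice enzyme and 400 uM 4-MU-alpha-glucoside for 20 min at room temperature; NaOH/glycine stop, read ex 365/em 440 nm, Hill-fitted AC50.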

[8] = qHTS Assay for Identification of Small Molecule Agonists for Thrombopoietin (TPO) Signaling Pathway (AID 917); note: % is set by controls: 0 for no effect and ±100 for the full control effect
Method in brief: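 Luciferase reporter (Glycoprotein IIb promoter) in IL-3-deprived Ba/F3 cells carrying human TPO receptor; compounds co-added with 26 pM TPO, incubated 24 h, 37 C. Steadylite luminescence measured after 10 min.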

[9] = molecular target: Peroxisome proliferator-activated receptor gamma (Homo sapiens) (UniProt P37231); experiment: qHTS assay for small molecule agonists of peroxisome proliferator-activated receptor gamma signaling (AID 588536; active = well fitted curve in the direction sought with a large enough effect in the signal ratio, with a control signal flat, not every such curve was filed as active; the % refers to the signal ratio;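 note: 0% = DMSO basal wells and 100% = rosiglitazone at 2 µM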)
Method in brief: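 This is an agonist-mode beta-lactamase reporter assay in HEK293 PPAR-gamma-UAS-bla cells with 1% charcoal/dextran FBS. Compound titrations ran 16 h at 37 C before CCF4 detection. EC50 and efficacy are Hill fits scaled to 2 uM rosiglitazone (100%) and DMSO basal.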

[10] = molecular target: Vitamin D3 receptor (Homo sapiens) (UniProt P11473); experiment: qHTS assay for small molecule antagonists of vitamin D receptor signaling (AID 588541; calls by dose curve;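 note: receptor activated by calcitriol during compound treatment; series mostly up to about 77 µM; % is set by controls: 0 for no effect and ±100 for the full control effect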)
Method in brief: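 Antagonist-mode beta-lactamase reporter assay: HEK293T VDR-UAS-bla cells were exposed to titrated compound alongside 1-alpha,25-dihydroxyvitamin D3 at 3 nM final for 16 h. Values were normalized to the 50 nM agonist control and DMSO basal, with IC50 and efficacy from Hill equation fits.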

[11] = molecular target: Vitamin D3 receptor (Homo sapiens) (UniProt P11473); experiment: qHTS assay for small molecule agonists of vitamin D receptor signaling (AID 588543; calls by dose curve;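 note: 0% = DMSO basal and 100% = reference agonist control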)
Method in brief: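 Agonist-mode beta-lactamase reporter: HEK293T VDR-UAS-bla cells in charcoal-stripped 2% FBS, compound series 16 h 37 C, CCF4 2 h RT. EC50 from Hill fit, scaled against DMSO and 50 nM calcitriol control.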

[12] = molecular target: Thyroid hormone receptor beta (Homo sapiens) (UniProt P10828); experiment: qHTS assay for small molecule agonists of thyroid hormone receptor beta signaling (AID 588545; calls by dose curve;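 note: 0% = DMSO only and 100% = 10 nM T3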)
Method in brief: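 TR-UAS-bla-GripTite HEK 293 cells in medium with 2% charcoal/dextran FBS, 0.1 mM NEAA and 1 mM sodium pyruvate were treated with titrated compounds for 18 hrs at 37 C. Beta-lactamase reporter was read with CCF4 dye (ex 405, em 460/530 nm); EC50 from Hill fits.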

[13] = molecular target: Thyroid hormone receptor beta (Homo sapiens) (UniProt P10828); experiment: qHTS assay for small molecule antagonists of thyroid hormone receptor beta signaling (AID 588547; active = well fitted inhibition curve with a large enough effect in the signal ratio, with a control signal flat, not every such curve was filed as active; the % refers to the signal ratio;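 note: cells stimulated with 0.4 nM T3 agonist during compound exposure; series mostly up to about 77 µM; % is set by controls: 0 for no effect and ±100 for the full control effect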); conditions: TR-UAS-bla HEK293, beta-lactamase ratio, antagonist mode, 18 h
Method in brief: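 Inhibition of T3-driven (0.4nM final) beta-lactamase reporter activity was measured over 0.59 nM to 92 uM compound after 18 h at 37 C. The cells were GripTite HEK293 TR-UAS-bla in charcoal/dextran-stripped serum, with CCF4 ratio read-out and IC50 from Hill fits.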

[14] = qHTS assay for small molecule activators of the nuclear factor-kappa B (NF-kB) signaling pathway (AID 651749; active = well fitted activation curve with a large enough effect in the signal ratio; the % refers to the signal ratio; note: series mostly up to about 77 µM; % of control where 0% means no effect); conditions: NF-kB-bla ME-180 cells, beta-lactamase FRET ratio, 16 h; activation: hits give high values
Method in brief: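 Activation measured after 16 hr compound treatment at 37C, 5% CO2, of 2,000 ME-180 cells/well stably expressing an NF-kB response element–driven beta-lactamase reporter, via FRET-disruption fluorescence.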

[15] = qHTS assay for environmental chemicals that activate the Aryl hydrocarbon Receptor (AhR) signaling pathway (AID 651777); conditions: 1A2-DRE human hepatoma cells, luciferase, 24 h; activation: hits give high values; note: % of control where 0% means no effect; nearly all actives have a fitted effect of over 15% in size
Method in brief: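 1A2-DRE human hepatoma reporter line; 1,200 cells/well; cmpd or DMSO 24 h, 37 C/5% CO2; One-Glo 30 min RT; luciferase lum.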

[16] = molecular target: Peroxisome proliferator-activated receptor alpha (Homo sapiens) (UniProt Q07869); experiment: qHTS assay for small molecule agonists of the peroxisome proliferator-activated receptor alpha (PPARalpha) signaling pathway (AID 651778); conditions: PathHunter PPARalpha complementation, chemiluminescence, 6 h; hits give high values; note: % of control where 0% means no effect
Method in brief: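 Chemiluminescence from complemented enzyme reported PPARalpha activation in cells after 6 hr of compound treatment at 37 C. The detection reagent was incubated for 60 min at room temperature, and compounds were scored as agonists.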

[17] = qHTS assay for small molecule agonists of the antioxidant response element (ARE) signaling pathway measured by Nrf2-dependant transcriptional activity - cell viability counter screen (AID 720653; active = well fitted curve in the direction sought with a large enough effect in the repeat runs; an effect the other way counts as inactive or inconclusive; note: % is set by controls: 0 for no effect and ±100 for the full control effect); conditions: ARE-bla HepG2 viability, CellTiter-Glo ATP luminescence, 16 h; hits give low values
Method in brief: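 Cytotoxicity counter screen: intracellular ATP quantified by CellTiter-Glo luminescence in the same ARE-bla HepG2 plates, after 16 h compound exposure and a 2 h beta-lactamase substrate step.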

[18] = qHTS assay for cell viability of the p53RE-bla HCT-116 cell line (AID 743292); note: % is set by controls: 0 for no effect and ±100 for the full control effect; nearly all actives have a fitted effect of over 55% in size
Method in brief: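 HCT-116 p53RE-bla cells seeded 4,000/well; 5 h at 37 C; compound (DMSO) added; 16 h at 37 C; CellTiter-Glo added, 30 min RT; luminescence read.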

[19] = molecular target: DNA dC->dU-editing enzyme APOBEC-3G (Homo sapiens) (UniProt Q9HC16); experiment: qHTS for inhibitors of Vif-A3G interactions: Validation (AID 588379); note: 0% is about no effect
Method in brief: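 Yellow fluorescence (Ex 488, Em 500-530) of Vif-coexpressing HeLa A3G-eYFP cells, scanned by Acumen cytometer, reports blocked A3G degradation. Cells plated at 700/well overnight at 37 deg C before compound addition, then a further overnight compound incubation at 37 deg C.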

[20] = Cell Viability - HepG2 (AID 433; calls by dose curve;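 note: potency is the fitted concentration of half-maximal effect; cells exposed to compound for 40 hours; potency for ATP loss meaning cytotoxicity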); conditions: qHTS
Method in brief: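 Cytotoxicity read as ATP loss (CellTiter-Glo luminescence) after 40 hr compound exposure of HepG2, 1500 cells/well, 37 °C. AC50 by Hill equation; 0% set by DMSO, 100% inhibition by 100 uM tamoxifen.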

DNA dC->dU-editing enzyme APOBEC-3G (Homo sapiens), sequence (Q9HC16 whole entry, looked up): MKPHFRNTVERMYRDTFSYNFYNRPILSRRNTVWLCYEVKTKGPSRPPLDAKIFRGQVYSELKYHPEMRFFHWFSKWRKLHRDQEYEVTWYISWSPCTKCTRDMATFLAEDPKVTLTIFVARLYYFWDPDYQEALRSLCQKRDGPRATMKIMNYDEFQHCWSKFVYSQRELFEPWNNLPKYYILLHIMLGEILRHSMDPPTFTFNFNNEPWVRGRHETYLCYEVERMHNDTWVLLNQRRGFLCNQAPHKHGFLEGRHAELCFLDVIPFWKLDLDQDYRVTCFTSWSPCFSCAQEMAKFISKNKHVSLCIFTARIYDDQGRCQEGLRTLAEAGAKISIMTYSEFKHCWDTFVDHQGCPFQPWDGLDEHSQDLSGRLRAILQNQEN
Muscarinic acetylcholine receptor M1 (Rattus norvegicus), sequence (P08482 whole entry, looked up): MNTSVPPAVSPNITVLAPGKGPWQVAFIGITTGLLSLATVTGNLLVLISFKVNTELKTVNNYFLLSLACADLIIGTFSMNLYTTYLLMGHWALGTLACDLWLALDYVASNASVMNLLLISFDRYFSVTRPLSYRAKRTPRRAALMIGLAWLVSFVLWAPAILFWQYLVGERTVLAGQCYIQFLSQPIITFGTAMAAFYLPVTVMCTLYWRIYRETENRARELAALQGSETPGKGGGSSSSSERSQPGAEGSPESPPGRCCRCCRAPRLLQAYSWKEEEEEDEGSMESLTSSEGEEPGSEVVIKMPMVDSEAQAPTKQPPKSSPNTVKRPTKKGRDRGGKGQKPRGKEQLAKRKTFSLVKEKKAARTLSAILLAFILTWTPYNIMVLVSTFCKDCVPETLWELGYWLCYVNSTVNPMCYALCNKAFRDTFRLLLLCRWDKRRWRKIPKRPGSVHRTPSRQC
Cytochrome P450 2C9 (Homo sapiens), sequence (P11712 whole entry, looked up): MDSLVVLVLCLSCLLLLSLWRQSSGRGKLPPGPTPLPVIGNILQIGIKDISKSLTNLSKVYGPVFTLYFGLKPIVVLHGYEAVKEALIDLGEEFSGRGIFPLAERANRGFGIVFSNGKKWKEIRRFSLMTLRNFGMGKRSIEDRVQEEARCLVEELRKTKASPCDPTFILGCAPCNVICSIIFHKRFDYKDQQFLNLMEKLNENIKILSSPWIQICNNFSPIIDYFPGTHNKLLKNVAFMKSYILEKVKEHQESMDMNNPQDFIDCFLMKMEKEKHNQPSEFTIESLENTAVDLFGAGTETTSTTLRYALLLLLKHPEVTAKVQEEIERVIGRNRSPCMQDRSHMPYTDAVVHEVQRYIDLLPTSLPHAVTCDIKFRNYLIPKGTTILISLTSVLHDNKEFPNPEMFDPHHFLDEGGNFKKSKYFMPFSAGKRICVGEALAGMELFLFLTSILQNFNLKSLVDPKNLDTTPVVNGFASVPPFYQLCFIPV
Thyroid hormone receptor beta (Homo sapiens), sequence (P10828 whole entry, looked up): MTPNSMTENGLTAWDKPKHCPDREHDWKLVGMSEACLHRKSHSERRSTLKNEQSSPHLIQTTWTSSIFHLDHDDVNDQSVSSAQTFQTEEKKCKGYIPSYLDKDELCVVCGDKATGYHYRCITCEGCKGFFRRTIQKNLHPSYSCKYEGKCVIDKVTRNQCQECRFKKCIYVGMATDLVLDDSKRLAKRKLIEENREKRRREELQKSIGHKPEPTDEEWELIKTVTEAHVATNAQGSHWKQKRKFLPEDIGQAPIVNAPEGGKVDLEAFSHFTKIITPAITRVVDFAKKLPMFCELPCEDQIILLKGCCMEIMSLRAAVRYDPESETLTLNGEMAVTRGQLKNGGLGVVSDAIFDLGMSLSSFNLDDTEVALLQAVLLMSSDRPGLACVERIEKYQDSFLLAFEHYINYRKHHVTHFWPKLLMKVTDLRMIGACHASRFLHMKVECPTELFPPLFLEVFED
Peroxisome proliferator-activated receptor alpha (Homo sapiens), sequence (Q07869 whole entry, looked up): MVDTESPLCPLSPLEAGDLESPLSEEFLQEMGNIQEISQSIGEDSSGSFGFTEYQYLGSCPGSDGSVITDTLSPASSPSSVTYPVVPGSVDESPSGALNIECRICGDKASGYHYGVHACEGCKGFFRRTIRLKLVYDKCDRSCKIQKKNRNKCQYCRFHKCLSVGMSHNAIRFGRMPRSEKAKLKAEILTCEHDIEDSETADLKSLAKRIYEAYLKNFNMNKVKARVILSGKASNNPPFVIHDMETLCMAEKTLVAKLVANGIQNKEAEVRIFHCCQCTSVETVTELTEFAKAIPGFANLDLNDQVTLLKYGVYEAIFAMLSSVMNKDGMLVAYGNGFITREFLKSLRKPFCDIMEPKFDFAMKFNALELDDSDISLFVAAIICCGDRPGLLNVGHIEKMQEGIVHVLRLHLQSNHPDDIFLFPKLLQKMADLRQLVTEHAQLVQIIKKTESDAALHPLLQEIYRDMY
Vitamin D3 receptor (Homo sapiens), sequence (P11473 whole entry, looked up): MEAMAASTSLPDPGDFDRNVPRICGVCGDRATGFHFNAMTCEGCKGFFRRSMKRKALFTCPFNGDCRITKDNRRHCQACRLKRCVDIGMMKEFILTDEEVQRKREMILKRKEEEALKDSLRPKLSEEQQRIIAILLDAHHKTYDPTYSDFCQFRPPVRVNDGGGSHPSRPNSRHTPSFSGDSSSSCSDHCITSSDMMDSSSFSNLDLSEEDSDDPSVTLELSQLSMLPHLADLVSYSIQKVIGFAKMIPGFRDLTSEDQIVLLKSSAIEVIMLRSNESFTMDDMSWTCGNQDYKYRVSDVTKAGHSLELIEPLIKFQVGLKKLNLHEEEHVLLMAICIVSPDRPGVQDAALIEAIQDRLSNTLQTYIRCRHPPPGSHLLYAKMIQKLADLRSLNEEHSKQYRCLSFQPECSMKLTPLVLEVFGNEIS
Alpha-galactosidase (Coffea arabica), sequence (Q42656 whole entry, looked up): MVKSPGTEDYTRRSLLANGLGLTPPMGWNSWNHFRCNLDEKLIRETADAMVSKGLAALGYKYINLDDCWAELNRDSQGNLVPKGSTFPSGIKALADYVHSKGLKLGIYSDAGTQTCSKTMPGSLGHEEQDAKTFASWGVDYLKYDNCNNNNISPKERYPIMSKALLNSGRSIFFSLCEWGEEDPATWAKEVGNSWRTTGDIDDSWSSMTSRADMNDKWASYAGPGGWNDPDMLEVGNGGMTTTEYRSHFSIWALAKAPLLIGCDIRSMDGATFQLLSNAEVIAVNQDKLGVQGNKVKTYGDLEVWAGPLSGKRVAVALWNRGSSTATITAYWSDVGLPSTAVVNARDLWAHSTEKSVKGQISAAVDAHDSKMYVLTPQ
Alpha-galactosidase A (Homo sapiens), sequence (P06280 whole entry, looked up): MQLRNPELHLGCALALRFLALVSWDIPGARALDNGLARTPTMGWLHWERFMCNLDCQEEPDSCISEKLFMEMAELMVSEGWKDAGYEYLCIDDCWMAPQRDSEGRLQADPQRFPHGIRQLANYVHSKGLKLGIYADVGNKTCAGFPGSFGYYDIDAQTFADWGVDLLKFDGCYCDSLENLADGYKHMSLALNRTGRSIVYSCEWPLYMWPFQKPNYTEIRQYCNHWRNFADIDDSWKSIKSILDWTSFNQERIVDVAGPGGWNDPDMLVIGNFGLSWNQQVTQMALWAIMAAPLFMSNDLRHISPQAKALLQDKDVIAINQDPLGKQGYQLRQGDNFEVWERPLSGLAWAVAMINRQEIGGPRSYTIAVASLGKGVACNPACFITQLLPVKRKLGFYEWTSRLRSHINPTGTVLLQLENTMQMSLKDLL
Guanine nucleotide-binding protein G(i) subunit alpha-1 (Homo sapiens), sequence (P63096 whole entry, looked up): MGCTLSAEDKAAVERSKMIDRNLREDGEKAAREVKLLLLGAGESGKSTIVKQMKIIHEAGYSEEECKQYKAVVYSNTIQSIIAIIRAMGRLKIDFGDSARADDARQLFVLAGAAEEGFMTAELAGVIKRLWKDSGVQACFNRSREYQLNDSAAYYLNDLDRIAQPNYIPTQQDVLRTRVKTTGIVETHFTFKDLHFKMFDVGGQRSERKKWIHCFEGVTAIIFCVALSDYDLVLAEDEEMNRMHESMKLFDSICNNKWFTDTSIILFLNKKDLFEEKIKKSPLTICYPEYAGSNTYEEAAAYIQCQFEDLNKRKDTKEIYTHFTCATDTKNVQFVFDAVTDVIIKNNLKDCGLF
Peroxisome proliferator-activated receptor gamma (Homo sapiens), sequence (P37231 whole entry, looked up): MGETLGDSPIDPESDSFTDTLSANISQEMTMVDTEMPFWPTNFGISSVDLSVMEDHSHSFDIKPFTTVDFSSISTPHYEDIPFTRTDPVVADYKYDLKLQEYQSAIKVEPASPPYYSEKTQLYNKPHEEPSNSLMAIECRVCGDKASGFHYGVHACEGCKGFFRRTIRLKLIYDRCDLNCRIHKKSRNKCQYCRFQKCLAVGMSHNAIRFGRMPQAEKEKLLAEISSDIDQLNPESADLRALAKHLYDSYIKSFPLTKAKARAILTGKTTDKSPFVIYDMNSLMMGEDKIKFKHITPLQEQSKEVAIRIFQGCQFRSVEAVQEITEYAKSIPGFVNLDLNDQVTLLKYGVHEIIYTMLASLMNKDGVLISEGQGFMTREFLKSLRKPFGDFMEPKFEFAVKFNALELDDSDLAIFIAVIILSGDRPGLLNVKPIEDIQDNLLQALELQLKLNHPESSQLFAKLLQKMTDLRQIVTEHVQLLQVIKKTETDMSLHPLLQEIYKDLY
Pyruvate kinase PKM (Homo sapiens), sequence (P14618 whole entry, looked up): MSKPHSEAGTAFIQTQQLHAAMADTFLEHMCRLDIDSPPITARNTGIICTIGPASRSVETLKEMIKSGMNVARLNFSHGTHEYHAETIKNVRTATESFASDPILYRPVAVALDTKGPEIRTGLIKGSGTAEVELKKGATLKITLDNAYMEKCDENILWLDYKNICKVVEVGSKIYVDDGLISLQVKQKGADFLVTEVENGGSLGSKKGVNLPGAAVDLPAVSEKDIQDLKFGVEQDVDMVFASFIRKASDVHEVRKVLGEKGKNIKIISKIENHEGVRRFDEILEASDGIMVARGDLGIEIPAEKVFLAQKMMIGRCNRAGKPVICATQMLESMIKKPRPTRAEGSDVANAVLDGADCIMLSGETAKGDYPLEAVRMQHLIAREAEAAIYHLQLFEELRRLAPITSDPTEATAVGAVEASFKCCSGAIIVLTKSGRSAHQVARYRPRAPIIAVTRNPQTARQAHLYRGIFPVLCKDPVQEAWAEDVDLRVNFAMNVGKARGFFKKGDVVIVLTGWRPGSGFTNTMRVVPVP

CN1Cc2c(ccc3c2OCO3)[C@@H]2[C@@H](O)Cc3cc4c(cc3[C@@H]21)OCO4
inactive: Potency [1]

CN1CC[C@]2(C)c3cc(O)ccc3N(C)[C@@H]12
active: Potency [1] 25.1 µM
inactive: outcome [2] | Potency [3] | outcome [4] | outcome [5] | outcome [6] | outcome [7]

CS(=N)(=O)CC[C@@H](N)C(=O)O (some centres not stated)
inactive: outcome [2] | outcome [8] | Potency [3] | outcome [4] | outcome [5] | outcome [6] | outcome [7]

COc1ccc(OC)c([C@H](O)[C@H](C)N)c1
inactive: outcome [2] | outcome [8] | Potency [3] | outcome [4] | outcome [5] | outcome [6] | outcome [7]

COc1ccc2c(c1OC)C(=O)O[C@H]2[C@H]1c2cc3c(cc2CCN1C)OCO3
inactive: outcome [2] | Potency [3] | outcome [5] | outcome [6] | outcome [7]
active: Potency [1] 3.98 µM

CC[C@H]1C(=O)OC[C@H]1Cc1cncn1C
inactive: outcome [5]

CC(C)[C@@]1(NC(=O)[C@@H]2C[C@H]3c4cccc5[nH]cc(c45)C[C@@H]3N(C)C2)O[C@]2(O)[C@H]3CCCN3C(=O)[C@H](Cc3ccccc3)N2C1=O
active: Potency [1] 2.51 µM

COc1ccc(C[C@H]2c3cc(OC)c(OC)cc3CCN2C)cc1OC
inactive: Potency [1]

CNC(=O)N(C)c1nnc(C(C)(C)C)s1
inactive: outcome [9] | outcome [10] | outcome [11] | outcome [12] | activity change % (negative = inhibition) [13] -7.26% | activation [14] -0.0908% | activation [15] 3.03% | max response [16] -3.93% | max response [17] 4.89% | Potency [18]

NC[C@H](O)c1ccc(O)cc1
inactive: outcome [2] | outcome [8] | Potency [3] | outcome [4] | outcome [5] | outcome [6] | outcome [7]

CN1[C@@H]2CC[C@H]1CC(O)C2 (some centres not stated)
inactive: Potency [1]

O=C1CCCC2[C@@H]3CCCN4CCC[C@@H](CN12)C34 (some centres not stated)
inactive: outcome [19]

O=C1CC2OCC=C3CN4CC[C@]56c7ccccc7N1[C@H]5[C@H]2C3C[C@H]46 (some centres not stated)
inactive: outcome [19]

CC[C@@H]1CN2CC[C@@H]1C[C@H]2[C@H](O)c1ccnc2ccc(OC)cc12
inactive: outcome [19]

CC1CC[C@@]2(NC1)O[C@@H]1C[C@H]3C4CC=C5C[C@@H](O)CC[C@]5(C)C4CC[C@]3(C)[C@H]1[C@@H]2C (some centres not stated)
inactive: outcome [19]

CC(C)(O)[C@@H]1C2OC(=O)[C@@H]1[C@]1(O)C[C@H]3O[C@]34C(=O)O[C@H]2[C@]14C
inactive: outcome [19]

CCCCCCCCCc1ccc(O)cc1
inactive: Potency [20] > 92 µM | outcome [9] | outcome [10] | outcome [11] | outcome [12] | activity change % (negative = inhibition) [13] 4.44% | activation [14] 1.31% | activation [15] 10.9% and 1.36% | max response [16] 6.94% and 6.09% | max response [17] -6.51% and -5.9% | Potency [18]

COc1cc(N)c(Cl)cc1C(=O)N[C@@H]1CN2CCC1CC2
inactive: outcome [19]

COc1cc2c(c(OC)c1OC)-c1ccc(O)c(=O)cc1[C@@H](NC(C)=O)CC2
inactive: Potency [1]
